# From the supplement of paper PMC6555819
# Test system: VDR:RXRa (NR concentration 270 nM, RXRa partner concentration 90 nM)
# Experiment: PBM binding z-score (relative to random genomic background probes); higher = stronger binding; sequences stand for … in GC…GCGATTGACAGCGTAGAATGAAGG
# Method: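 Protein-binding microarray (Agilent 4x180K custom design, double-stranded 60-nt probes: 5' GC cap, 34-nt variable region, 24-nt constant primer region; full probe sequence given). Purified or IVT nuclear receptor:RXRα heterodimers (3:1 NR:RXRα, mostly 270:90 nM) or homodimers were incubated for 1 h in PBS with 2% milk and no ligand, then detected with Alexa488 antibodies. Fluorescence from o1-orientation probes (~5 replicates averaged) was converted to z-scores against 500 random hg19 background probes. Variable regions are seed direct-repeat (DR0–DR5) sites, all their single-nucleotide variants and half-site ablations.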
row,Sequence,PBM binding z-score
1,CATACAGGGTTAGCTAGGCCAGAGTAGGGACGGC,0.398
2,CCGATTGGGGCAAAGGTTACCATACTCAGTACGA,1.6
3,CGAACTAGGGCAAGGACAGTGAATCTCCGCACGC,-0.473
4,TATACAGGGTCAAAGGCCAGAGGACGAATGTCGA,4.73
5,CGTCCAAGGTCAGAGAGCTCAGTGAATGCCGAGT,2.76
6,ACAGACAGGTGATGAACGTAACTCAGGCTATCAT,-0.0512
7,AGAACGAGGGCACGCTGAGTTGACAGCAGAGTAG,2.32
8,CCTATTAGTTGACCATAAGGGCAAACGAAGCTCG,0.834
9,CCGTCTGGGGCATAAGGTTACCATAAGCCAGCCC,0.256
10,CCTACTGGGCGATCAGGTCATTGATATCAACGTT,1.67
11,TTACCAAGGTGAAAGTCGTTGATCCCTCTGTAGA,0.25
12,TTACCAAGGTGAAAGGTCGATGATGCACGCCTTG,2.23
13,ACTTACGGGTCAACGAGGTTTTAGCACGCGTATA,6.69
14,CAGGCTAGGTCAGGGCCAGTATAGGAGGAACGTT,0.258
15,ATTTCTAGGTAAAAGTTCAGTGAATCCCGAGGAT,1.77
16,TCTATTAGGTGAAGGGCAACCGACGAGTCCGTTT,0.783
17,ATATGTAGGTTAGCTGGGGTCATCCAGACTAGGC,6.18
18,ACTAGTTGGTCAGTTGAGGTCACACACAATTCGG,4.65
19,TCATATAGGTAAATGCAAGGTGAAAGTCCGATCT,1.37
20,TCTAGTTGGTCAACGGTCACACACTCGAAATGCG,0.848

row,Sequence,PBM binding z-score
1,CAAACTAAGTCAAAGGTCAAAGTCGAGCCAACCA,5.35
2,AGACCGAGGGCAATGAGTTGATAGCACGGGTGGC,4.82
3,CCTACTGGGCCATTCAGTGGTCATTGATCATATG,-0.487
4,ATCTCTAGGTAAAAGTTCAGTAAATCCCGAGGAT,1.19
5,TAGCCTAGGTCAGATCGGGCCATTATACGCTATA,1.6
6,CCAGACAGGTGAGAGGTAACTCAGTCTGGTACGC,-0.0647
7,GCTTACGGGTCAAAGGTTATAGGATGAATAGAAT,5.56
8,CCAGACAGGTTAAAGGTAACTCAGTCTGGTACGC,1.62
9,TGAATGAGCTTATAAGATCAGGGAACGTTGCAAA,-0.361
10,CCTGCTAGATCATGGTCAGCTAATCTACAGTATG,-0.447
11,GCTAGTTGGTCCGTAAAAGGTCACACACCGGTCG,3.97
12,ACAGACAGGTGATTAAGGTAACTCAGGCTATCAT,0.713
13,AGTCAAAGTTCATCTAGGTAAGGTAAGATATGCT,4.6
14,ACTAGCTGGTCAGCTGAGGTCACACACAATTCGG,4.56
15,CGAACTAGGTCATTGTCAGGACAGTGAATAGTAA,2.52
16,TCTATTAGTTGATTAAGGCAACCGAAACAGCGGA,0.578
17,AGAACAAGGGCACGCTGAGTTGATAGCAGAGTAG,1.36
18,TCTAGTTGGTCACGGAGGTAACACACGACGGGTA,1.03
19,TGAATGATGTTAAAGATCAGGGAACGTGGCGTCG,-0.0975
20,TTACCAAGGTGAAACGTCGTTGATGCACGCCTTG,-0.243
